Compound activity (PubChem BioAssay)
BH1578 lux ind = induces V. cholerae light production without autoinducers | AID 588436 | 350,000 compounds, 0.16% hits | activation, % at 18.7 µM | V. cholerae BH1578 lux reporter, luminescence, 6 h; in the data active = activation mostly above about 9.7%, no sharp cut-off; inconclusive = no clear call, values can overlap the other calls; inactive = mostly below about 3.7%
Bead autofluor = compound fluorescence in toxin protease inhibitor counterscreen | 360,000 compounds, 3.1% hits | compound autofluorescence counterscreen, microsphere flow cytometry; stronger effect = higher value | fluorescence intensity (concentration not given with the values); in the data active = fluorescence intensity above about 16000; inconclusive = no clear call, values can overlap the other calls
Anthrax LF inh2 = blocks Bacillus anthracis lethal factor protease; inhibition, % at 10 µM; P15917; 360,000 compounds, 0.12% hits; multiplex microsphere protease cleavage assay, LF; AID 588501; note: plate controls were buffer without enzyme for full effect and enzyme alone for no effect
MazEF act = activators of E. coli MazEF toxin-antitoxin RNase; P0AE70; FAM/BHQ RNA-DNA oligo cleavage fluorescence, 5 h; activation, % at 20 µM; 350,000 compounds, 0.32% hits; in the data active = activation above about 50%
BoNT F protease = inhibitors of Botulinum neurotoxin F light chain protease | Multiplex microsphere protease cleavage assay, flow cytometry | inhibition, % at 10 µM | 360,000 compounds, 0.22% hits | AID 588497; in the data active = inhibition above about 35%, passing the limit was not always enough; inconclusive = no clear call, values can overlap the other calls; note: plate controls were buffer without enzyme for full effect and enzyme alone for no effect
BoNT-A LC inh2 = BoNT A light chain protease inhibition; multiplex microsphere protease substrate cleavage, flow cytometry; inhibition, % at 10 µM; 360,000 compounds, 0.17% hits; note: plate controls were buffer without enzyme for full effect and enzyme alone for no effect
Active calls of the source: *; i = inactive; ? = inconclusive; . = no result given; ! = a repeat was not active. Most compounds without a hit are left out; they make up all but 3.9% or so of the library. Cut-off read from the data, not from the text of the source, unless noted: active = inhibition above about 30%; inconclusive = no clear call, values can overlap the other calls; inactive = below that.

SMILES	BH1578 lux ind	Bead autofluor	Anthrax LF inh2	MazEF act	BoNT F protease	BoNT-A LC inh2
Cc1cc(-n2nc(C)cc2C)n2nc(C)c(-c3ccc(Cl)cc3)c2n1	0	17908*	-20	-19	18	13
OC(CNCC1CCCO1)COc1ccc(OCC(O)CNCC2CCCO2)cc1 (centres undefined)	2	2950	-3	160*	-9	-1
Cc1n[nH]c(C)c1S(=O)(=O)N1CCc2ccccc2C1	i	6401	7	8	-4	-1
Cn1c(=O)cc(OCCCC(=O)N2CCCCC2)c2ccccc21	-12	22743*	-2	-2	-2	-1
COC(=O)Nc1nnc(-c2ccncc2)s1	0	22886*	1	5	3	2
CC(Sc1ccccc1)C(=O)NN=C1CCCCCC1 (centres undefined)	-2	5017	1	3	7	0
O=C(O)c1ccccc1	0	5529	0	9	11	0
COc1ccc(S(=O)(=O)N2CCOCC2)cc1NC(=O)c1c(C)noc1C	-1	3363	-4	3	3	0
O=C(N1CCOCC1)C12CC3CC(C1)CC(C(=O)N1CCOCC1)(C3)C2	5.6*	8884	0	5	-4	0
CCOC(=O)CN(C(=O)CSc1nnc(CNc2ccc(C)cc2C)o1)c1ccccc1	-1	21560*	-15	-5	1	1
CCCCS(=O)(=O)Nc1ccc(N2CCOCC2)c(S(=O)(=O)N2CCOCC2)c1	0	6866	6	2	2	-1
CC1(C(=O)NS(=O)(=O)c2ccccc2C(F)(F)F)CCN1C(=O)CCC1CCCC1 (centres undefined)	0	3899	-3	.	2	0
COc1ccc(S(=O)(=O)N(C)c2ccc(C(=O)NCCC(C)C)cc2)cc1	-3	19593*	0	-10	4	?
Cc1cc(Cl)c(OCCN2C(=O)NC(C)(C)C2=O)c(Br)c1	i	20599*	-2	-1	-1	0
Cc1ccc(NC(=S)N=Nc2c(O)n(C)c3ccc(S(=O)(=O)N4CCOCC4)cc23)cc1	i	2479	5	2	-5	12
CCOC(=O)Cn1c(=O)cnc2ccccc21	i	5405	-2	1	-29	-1
Cc1ccc(C(=O)O/N=C2\CC3CCC2(C)C3(C)C)cc1 (centres undefined)	i	21254*	-3	-1	1	?
C=CCNC(=O)c1cc(-c2ccc(Br)cc2)on1	i	22477*	1	-10	0	0
O=C(CSCC(=O)Nc1ccccc1)N/N=C/c1c(O)ccc2ccccc12	0	23512*	6	86*	-2	5
CCNc1nc(OC)nc(Oc2ccc(=O)n(-c3ccccc3)n2)n1	-1	3471	2	16	11	1
c1ccc2sc(SCSc3nc4ccccc4s3)nc2c1	i	3347	3	-2	-3	0
COc1ccccc1C(=O)Oc1ccc2c(c1)O/C(=C\c1ccncc1)C2=O	9	2024	-2	206*	7	2
Cc1ccc(-c2nc(=S)c3c(n2Cc2ccco2)CCCC3)cc1	-2	3147	-4	-8	-1	0
C[C@H](CO)N1C[C@H](C)[C@@H](CN(C)S(=O)(=O)c2cccs2)Oc2c(NC(=O)C3CC3)cccc2C1=O	0	4133	-13	10	-8	0
O=C(NCc1ccc2c(c1)OCO2)c1cccc(S(=O)(=O)N2CCCCC2)c1	1	17025*	-1	2	-3	?
SMILES	BH1578 lux ind	Bead autofluor	Anthrax LF inh2	MazEF act	BoNT F protease	BoNT-A LC inh2
CCn1c(=O)n(CC(=O)N2CC(C)CC(C)C2)c(=O)c2ccccc21 (centres undefined)	0	20034*	-3	3	0	0
Cc1ccnc(NC(=O)CCCOc2cc(=O)n(C)c3ccccc23)c1	0	21080*!	-10	-13	-4	?
CCOC(=O)C(C#N)(Cc1ccc2ccccc2n1)Cc1ccc2ccccc2n1	i	3517	-1	0	-3	-1
O=c1cc(-c2ccccc2)oc2cc(O)ccc12	0	5681	0	-3	-2	0
CC(=O)c1ccc(N2CCN(C(=O)c3cc4c(C)nc5ccccc5c4o3)CC2)cc1	i	5852	-1	56*	1	0
Cc1ccc(C=C2C(=O)c3ccccc3C2=O)o1	0	8062	-10	91*	-13	-2
CC(C)Cc1ccc(C(C)C(=O)N2CCOCC2)cc1 (centres undefined)	1	22712*	0	-7	3	?
CCN1CCN(C(=O)CN(Cc2ccccc2)S(C)(=O)=O)CC1	0	3460	-3	6	4	-1
CC1=C(C(=O)Nc2ccccc2)C(c2ccco2)NC(=S)N1 (centres undefined)	2	24277*	-1	7	-7	-2
COC(=O)CC1(c2ccccc2)C(=O)c2ccccc2C1=O	0	16568*	0	8	-2	?
Cc1ccccc1N(Cc1ccccc1F)S(C)(=O)=O	0	23221*	0	-4	-1	1
Cc1cccc(CSc2nncc(=O)[nH]2)c1	-1	3842	4	4	-21	0
CCCc1c(-c2ccc(O)cc2)nn(-c2ccc(O)cc2)c1-c1ccc(O)cc1	i	6429	-10	51*	-1	0
CC(C(=O)NCc1ccccc1)N1C(=O)c2ccccc2C1=O (centres undefined)	i	3546	5	-3	-7	-2
CCn1cc(S(=O)(=O)N2CCN(Cc3cccc(Cl)c3)CC2)cn1	1	4252	-3	-4	-5	-2
CCOc1ccccc1NC(=O)CC1NCCNC1=O (centres undefined)	i	18163*	-14	0	7	4
CCCn1c(=O)c2ccccc2n2c(SCC(=O)NCc3cccs3)nnc12	-5	3805	5	5	34	2
CCOC(=O)c1cc2c(c(CSc3nc4ccccc4c(=O)n3Cc3ccco3)c1)OCOC2	0	20266*	-2	-8	1	-1
O=C(Nc1cccc(O)c1)N1CCOCC1	i	2893	-1	0	3	0
NNc1nc(-c2ccccc2)cc(-c2ccccc2O)n1	i	22292*	-4	4	-3	?
Cc1ccc(C)c(CN2CCC(CNC(=O)Nc3ccc(F)c(Cl)c3)CC2)c1	-6	3553	-5	10	-22	-1
C=CCN1C(=O)CSc2ccc(C(=O)NC3CCCCC3)cc21	i	5449	0	-3	4	2
COc1ccccc1NC(=O)N1CCC(c2nc3cc(C)c(C)cc3[nH]2)CC1	-2	9255	0	0	-1	1
CC(C)CCOc1ccc(C(=O)NCCC(=O)N2CCOCC2)cc1	3	21240*	-12	0	6	4
